# Experimental data taken from PubChem BioAssay (EPA / NIEHS).
# Inconclusive results are not listed. Activity calls are given as the source filed them. The calls were made as follows: active = hit-call score of the fitted dose curve at least 0.9, where 1 is the maximum; inconclusive = response in the unintended direction; inactive = score below 0.9.
# Molecular target: human Vitamin D Receptor (VDR), VDR (gene 7421) (UniProt P11473)
# Assay: ATG_VDR_TRANS: Attagene TRANS-FACTORIAL HepG2 Assay for human Vitamin D Receptor (VDR) (AID 2283022)
# How it was run: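 RT-PCR/capillary electrophoresis read-out of reporter mRNA induction in transiently transfected HepG2; 24 h dosing; chimeric NR-Gal4 (TRANS format); gain-of-signal fit against DMSO baseline.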
# Sequence of human Vitamin D Receptor (VDR), VDR (gene 7421) (P11473 whole entry, looked up): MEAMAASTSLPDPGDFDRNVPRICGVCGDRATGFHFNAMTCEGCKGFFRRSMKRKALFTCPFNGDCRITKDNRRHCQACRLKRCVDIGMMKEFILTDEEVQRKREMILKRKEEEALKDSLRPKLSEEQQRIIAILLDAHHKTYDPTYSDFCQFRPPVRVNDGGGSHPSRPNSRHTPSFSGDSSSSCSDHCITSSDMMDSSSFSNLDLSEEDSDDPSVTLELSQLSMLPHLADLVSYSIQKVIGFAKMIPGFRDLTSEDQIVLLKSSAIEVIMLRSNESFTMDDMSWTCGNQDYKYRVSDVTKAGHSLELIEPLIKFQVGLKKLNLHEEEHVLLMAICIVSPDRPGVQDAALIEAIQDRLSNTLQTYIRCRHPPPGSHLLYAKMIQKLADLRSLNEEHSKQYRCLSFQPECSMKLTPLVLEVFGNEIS
row,Compound,outcome
1,C=C(C)CNCC,inactive
2,COC(=O)C=C(C)CCC=C(C)C,inactive
3,CC1(C)O[C@@H]2C[C@H]3[C@@H]4CCC5=CC(=O)C=C[C@]5(C)[C@@]4(F)[C@@H](O)C[C@]3(C)[C@]2(C(=O)CO)O1,inactive
4,NC1CCCCC1N (stereo not drawn),inactive
5,COC(CC(C)CCCC(C)(C)O)OC (stereo not drawn),inactive
6,CCCC[O][Al]([O]CCCC)[O]CCCC,inactive
7,CN1CCOCC1,inactive
8,O=C(O)c1cc(C(=O)O)cc([N+](=O)[O-])c1,inactive
9,C=Cc1ccc(C)cc1,inactive
10,C=CCCC(=O)/C=C/C1C(C)=CCCC1(C)C (stereo not drawn),inactive
11,C=C(C)C(=O)OCCOC1CC2CC1C1C=CCC21 (stereo not drawn),inactive
12,CCCCC(CC)COC(=O)c1ccc(O)cc1 (stereo not drawn),inactive
13,O=C(Nc1ccc2c(c1)Cc1ccccc1-2)C(F)(F)F,inactive
14,Brc1ccc(Br)c(Br)c1,inactive
15,CC(C)(CO)[C@@H](O)C(=O)NCCC(=O)O,inactive
16,CCN(CCN)c1cccc(C)c1,inactive
17,O=C(O)COCC(=O)O,inactive
18,Nc1ccc(Cl)c([N+](=O)[O-])c1,inactive
19,CCCOC(=O)c1c(Cl)c(Cl)c(Cl)c(Cl)c1C(=O)OCCC,inactive
20,O=C1CCCC=CCCCCCCCCCC1,inactive
21,C=COCCOCCOC=C,inactive
22,COc1cc([C@@H]2c3cc4c(cc3[C@@H](O[C@@H]3O[C@@H]5CO[C@@H](C)O[C@H]5[C@H](O)[C@H]3O)[C@H]3COC(=O)[C@H]23)OCO4)cc(OC)c1O,inactive
23,BrCc1cccc(Oc2ccccc2)c1,inactive
24,NCCNc1cccc2ccccc12,inactive
25,CCOC(=O)CCc1ccccc1,inactive
26,C=CCN(CC=C)CC=C,inactive
27,Cc1ccc2c(c1)C(=O)OC2=O,inactive

row,Compound,outcome
1,COc1cc(C(C)C)ccc1C,inactive
2,Cc1ccc(OC(=O)c2ccccc2O)cc1,inactive
3,COC(=O)c1ccc(OC)cc1,inactive
4,CC(=O)C(C)O (stereo not drawn),inactive
5,COS(=O)(=O)O,inactive
6,c1ccc(CN(Cc2ccccc2)Cc2ccccc2)cc1,inactive
7,O=CCc1ccccc1,inactive
8,O=C1OC(=O)c2c(Br)c(Br)c(Br)c(Br)c21,inactive
9,C=C[Si]1(C)O[Si](C)(C=C)O[Si](C)(C=C)O[Si](C)(C=C)O1 (stereo not drawn),inactive
10,CC(C)c1ccccc1O,inactive
11,CC(C)(C)C1=CC(=O)C(C(C)(C)C)=CC1=O,inactive
12,OCCOCCN1CCN(C2=Nc3ccccc3Sc3ccccc32)CC1,inactive
13,O=[N+]([O-])c1cccc(Cl)c1,inactive
14,CCCCCC(=O)CC,inactive
15,CSc1c(Cl)c(Cl)c(Cl)c(Cl)c1Cl,inactive
16,CCCC(=O)c1ccccc1,inactive
17,CCCOCCO,inactive
18,CC1(C)COCN1,inactive
19,CCCCCCCCCC(C)C=O (stereo not drawn),inactive
20,CCC1(c2ccccc2)C(=O)NCNC1=O,inactive
21,N#Cc1ccc(CC(=O)c2cccc(C(F)(F)F)c2)cc1,inactive
22,CCCC(C)C(O)CC (stereo not drawn),inactive
23,C[Si]1(C)O[Si](C)(C)O[Si](C)(C)O1,inactive
24,OC[C@H]1O[C@@H](Oc2ccc(O)cc2)[C@H](O)[C@@H](O)[C@@H]1O,inactive
25,C=Cc1ccncc1,inactive
26,CCc1ccc(O)cc1,inactive
